The source of these data is PubChem BioAssay.

Active and inactive are the calls of the source.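 The calls were made as follows, unless noted: active = fluorescence slope after compound addition differing from the mean of all screened samples at 99.7% confidence, in either direction; inactive = the rest.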

By inhibition is commonly meant the relative decrease from the control value, in per cent.

A short description of assay [1]: inhibitors of TNFa-induced NFkB p65 translocation, primary screen, imaging, HUVEC, MLSMR starter and 10KST1 sets (AID 438;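 active = inhibition above 20% together with a positive visual image hit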;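 also: compound added about 3h40 before a 20 min TNFalpha stimulation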;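 as to inhibition: signal is the nuclear over cytoplasmic p65 intensity ratio per well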). Conditions: HUVEC TNFa-induced p65 nuclear translocation; cell count: measured here: nuclei count (cytotoxicity indicator), at 2.08 µM unless noted; inhibition: at 2 µM, stronger effect = higher value unless noted.
The nature of assay [2]: inhibitors of mutant huntingtin aggregation, primary screen, imaging, exon1htt(103Q)mCFP cells, high-content imaging (AID 483;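 active = visual image review flags a hit and inhibition of aggregation exceeds 20%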;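 also: compound exposure lasted 3 days before fixation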;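 as to nuclei count: percent of the per-plate median nuclei count of sample wells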). Conditions: exon1htt(103Q)mCFP cell line, aggregate imaging, at 2 µM; inhibition of aggregation: stronger effect = higher value; nuclei count: measured here: cell count, toxicity.
Assay [3] in a line: inhibitors of E-selectin induction by TNFa, primary screen, imaging, HUVEC, immunofluorescence, MLSMR starter and 10KST1 sets (AID 487;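 active = visually confirmed hit in the image check and inhibition above 20%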;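 as to inhibition: signal is fraction of cell area covered by stained E-selectin grains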;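 as to nuclei count: 100% = median nuclei count of all wells on the same plate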). The settings on record: HUVEC TNFalpha-induced E-selectin immunofluorescence imaging, at 2 µM; inhibition: stronger effect = higher value; nuclei count: measured here: cell number, toxicity.
In assay [4] the target is Voltage-gated potassium channel subunit beta-2 (Rattus norvegicus) (UniProt P62483). In words: KvBeta enzyme negative modulators, primary screen, biochemical, NADPH fluorescence (AID 622;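 active = fluorescence slope higher than the sample average by over 3 SD, cut at about -0.22 in these data, passing the limit was not always enough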;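 also: slope of raw intensity against log time taken from 70 to 1610 s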). The settings on record: recombinant KvBeta, 4-cyanobenzaldehyde reduction, at 10 µM, stronger effect = higher value.
Assay [5] has the same target. In words: KvBeta positive modulators, primary screen, biochemical, NADPH fluorescence (AID 623;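 active = NADPH fluorescence slope more negative than the mean of all samples by about 3 SD, 99.7% confidence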;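 also: fluorescence intensity change per second fitted from 20 to 320 s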). Conditions: Recombinant KvBeta, NADPH fluorescence decrease slope, 10 min; at 10 µM; stronger effect = lower value.
Assay [6] has as its target Alpha-2C adrenergic receptor (Homo sapiens) (UniProt P18825). In words: modulators of alpha2C/GIRK thallium flux, primary screen, cell-based, HEK293 alpha2C/GIRK1/2 (AID 624).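 Also: slope of fluorescence ratio to pre-addition baseline per second over 15 to 24 s.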 The settings on record: thallium flux BTC fluorescence, at 10 µM, actives lie on both sides.
Assay [7] is described as follows: inhibitors of Sendai virus-induced IRF3 signaling, primary screen, TLR/RLR signaling modifier project, cell-based, Sendai virus stimulus, luciferase, 10K MLSCN set (AID 602276;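 active = inhibition at or above 50% at 10 µM; inactive = inhibition below 50%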;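 also: firefly luciferase from ISG56 promoter only with Renilla not read in this screen; 0% = Sendai virus plus DMSO and 100% = medium plus DMSO without virus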). The settings on record: HEK293 RL24 IRF3 luciferase reporter, at 10 µM, stronger effect = higher value. For orientation: In a reporter assay the amount or activity of a reporter protein is the signal.

Assay [8] can be described thus: inhibitors of poly I:C-induced TLR3 signaling, primary screen, cell-based, poly I:C stimulus, luciferase, 10K MLSCN set (AID 602277;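 active = inhibition of the reporter signal at or above 50%; inactive = inhibition below 50%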). The settings on record: HEK293-TLR3 RL24 IRF3 luciferase reporter, at 10 µM, stronger effect = higher value.

Alpha-2C adrenergic receptor (Homo sapiens), sequence (P18825 whole entry, looked up): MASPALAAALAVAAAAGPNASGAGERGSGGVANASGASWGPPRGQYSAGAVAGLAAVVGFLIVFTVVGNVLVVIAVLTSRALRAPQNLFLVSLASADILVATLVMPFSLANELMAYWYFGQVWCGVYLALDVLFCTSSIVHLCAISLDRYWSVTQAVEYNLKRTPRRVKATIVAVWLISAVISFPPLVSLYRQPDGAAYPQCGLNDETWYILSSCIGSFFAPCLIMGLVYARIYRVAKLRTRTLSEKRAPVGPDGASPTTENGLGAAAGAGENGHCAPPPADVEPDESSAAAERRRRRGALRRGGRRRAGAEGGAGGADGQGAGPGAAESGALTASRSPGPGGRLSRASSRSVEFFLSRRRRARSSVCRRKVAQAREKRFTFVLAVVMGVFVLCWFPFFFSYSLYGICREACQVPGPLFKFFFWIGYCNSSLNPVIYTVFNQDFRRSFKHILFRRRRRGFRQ
Voltage-gated potassium channel subunit beta-2 (Rattus norvegicus), sequence (P62483 whole entry, looked up): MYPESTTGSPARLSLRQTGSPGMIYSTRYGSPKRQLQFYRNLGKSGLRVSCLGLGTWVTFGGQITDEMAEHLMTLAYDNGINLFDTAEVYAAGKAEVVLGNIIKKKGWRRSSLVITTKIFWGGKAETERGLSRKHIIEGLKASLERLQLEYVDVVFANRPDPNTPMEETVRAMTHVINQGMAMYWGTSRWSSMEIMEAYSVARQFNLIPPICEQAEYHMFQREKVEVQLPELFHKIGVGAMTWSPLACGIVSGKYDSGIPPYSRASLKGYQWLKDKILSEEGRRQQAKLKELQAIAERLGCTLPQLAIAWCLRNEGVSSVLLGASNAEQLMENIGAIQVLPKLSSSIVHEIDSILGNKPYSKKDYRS

`CCc1ccc(OCCCN=C(C)c2c(O)n(C)c(=O)n(C)c2=O)cc1` gave a cell count in assay [1] of 627. Further, the inhibition in assay [1] is 0.2% (inactive); in assay [3] it was 23.8% (inactive); in assay [7], 11.6% (inactive); in assay [8] it was 14.8% (inactive). Moreover, the inhibition of aggregation in assay [2] is -0.8% (inactive). Moreover, the nuclei count came to 84.3% in assay [2] and 95.1% in assay [3]. Also, the fluorescence slope in assay [4] is -0.385 (inactive). In assay [5], the NADPH fluorescence slope was 2.2e-06 (inactive). For the same compound, the slope in assay [6] was 0.00351 (inactive).
As for `Cc1ccc(-c2nc(CS(=O)CC(=O)N3CCC4(CC3)OCCO4)c(C)o2)cc1` (stereo not given), the cell count in assay [1] amounted to 704. Besides, the inhibition in assay [1] is -30.6% (inactive); in assay [3], -4.2% (inactive); in assay [7], 16.5% (inactive); in assay [8] it was 19.1% (inactive). Further, the inhibition of aggregation in assay [2] was -2.4% (inactive). The nuclei count in assay [2] was 99.4%; in assay [3], 101%. Further, the fluorescence slope in assay [4] was -0.62 (inactive). The NADPH fluorescence slope in assay [5] is -2.5e-05 (inactive). In addition, the slope in assay [6] was 0.00606 (inactive).
In assay [1], `Cc1cccc(-n2c(O)c(C=NCCCN3CCOCC3)c(=O)[nH]c2=O)c1C` showed a cell count of 710. The inhibition is -3.5% (inactive) in assay [1], 26.7% (inactive) in assay [3], 0.794% (inactive) in assay [7] and 3.78% (inactive) in assay [8]. The inhibition of aggregation in assay [2] was 9.8% (inactive). In addition, the nuclei count came to 96.5% in assay [2] and 102% in assay [3]. Also, the fluorescence slope in assay [4] was -0.391 (inactive). Further, in assay [5], the NADPH fluorescence slope is 2.3e-05 (inactive). The slope in assay [6] is 0.00546 (inactive).
With `CC(C)(C)C(O)C(Oc1ccc(Cl)cc1)n1cncn1` (stereo not given), the cell count in assay [1] was 268. Moreover, the inhibition in assay [1] is 4.3% (inactive); in assay [3], -5.1% (inactive); in assay [7], 15.5% (inactive); in assay [8] it was 32.5% (inactive). Further, the inhibition of aggregation in assay [2] is 5.1% (inactive). Further, the nuclei count was 93% in assay [2] and 131% in assay [3]. The fluorescence slope in assay [4] is -0.592 (inactive). In addition, the NADPH fluorescence slope in assay [5] is -2.7e-05 (inactive). The slope in assay [6] is 0.00646 (inactive).
On to `COc1ccccc1/C=C1/C(=N/O)C2CCN1CC2`, for which the cell count in assay [1] was determined as 548. The inhibition in assay [1] is -15% (inactive); in assay [3], 42.2% (inactive); in assay [7], 9.04% (inactive); in assay [8] it was 36.5% (inactive). The inhibition of aggregation in assay [2] was -6.2% (inactive). The nuclei count in assay [2] came to 76.9%; in assay [3], 105%. Besides, the fluorescence slope in assay [4] was -0.467 (inactive). Further, in assay [5], the NADPH fluorescence slope was -1.3e-05 (inactive). Besides, in assay [6], the slope was 0.00314 (inactive).
Consider `CCCCCCC(N)CC(=O)O` (stereo not given), for which the cell count in assay [1] worked out at 689. Besides, the inhibition is 2.4% (inactive) in assay [1], 42.8% (inactive) in assay [3], 9.07% (inactive) in assay [7] and 28% (inactive) in assay [8]. Also, the inhibition of aggregation in assay [2] was -9.8% (inactive). Also, the nuclei count in assay [2] is 116%; in assay [3], 80.1%. For the same compound, the fluorescence slope in assay [4] was -0.456 (inactive). Also, the NADPH fluorescence slope in assay [5] was -3e-05 (inactive). In assay [6], the slope is 0.00377 (inactive).
Compound `CCCCn1c(O)c(C(CC)=Nc2cccc(C(=O)O)c2)c(=O)[nH]c1=O` yielded a cell count in assay [1] of 688. Also, the inhibition in assay [1] is -5.8% (inactive); in assay [3] it was -25.6% (inactive); in assay [7], 9.53% (inactive); in assay [8] it was 9.91% (inactive). Moreover, the inhibition of aggregation in assay [2] is 9.5% (inactive). Besides, the values for the nuclei count in assay [2] and in assay [3] were 86.6% and 105%, respectively. The fluorescence slope in assay [4] was -0.382 (inactive). Further, the NADPH fluorescence slope in assay [5] is 2.4e-05 (inactive). For the same compound, the slope in assay [6] is 0.00652 (inactive).
In turn, `Cc1nc2ccccc2c(=O)n1-c1ccc(F)cc1` came in with a cell count in assay [1] of 321. For the same compound, the inhibition is -5% (inactive) in assay [1], -36.4% (inactive) in assay [3], 7.2% (inactive) in assay [7] and 36.9% (inactive) in assay [8]. For the same compound, the inhibition of aggregation in assay [2] was 7.1% (inactive). Moreover, the nuclei count in assay [2] and in assay [3] was 111% each time. In assay [4], the fluorescence slope was -0.456 (inactive). In addition, in assay [5], the NADPH fluorescence slope was 4.9e-06 (inactive). The slope in assay [6] was 0.00327 (inactive).
Compound `CN1C(=O)N(C)C(=O)C2(Cc3ccccc3N3CCOCC32)C1=O` (stereo not given) gave a cell count in assay [1] of 547. The inhibition is -5.7% (inactive) in assay [1], -43.9% (inactive) in assay [3], 16.2% (inactive) in assay [7] and 24.6% (inactive) in assay [8]. For the same compound, the inhibition of aggregation in assay [2] was -30.5% (inactive). In addition, the results for the nuclei count in assay [2] and in assay [3] were 92.5% and 148%, respectively. Besides, the fluorescence slope in assay [4] was -0.363 (inactive). In addition, the NADPH fluorescence slope in assay [5] was 3.8e-05 (inactive). Also, the slope in assay [6] is 0.00653 (inactive).
On to `CCCC(C)C1C(C#N)=C(N)Oc2c1c(=O)oc1ccccc21` (stereo not given), for which the cell count in assay [1] was found to be 547. In addition, the inhibition in assay [1] was -13.2% (inactive); in assay [3] it was -29.8% (inactive); in assay [7] it was 7.33% (inactive); in assay [8] it was 22.2% (inactive). For the same compound, the inhibition of aggregation in assay [2] was 9.9% (inactive). Further, the values for the nuclei count in assay [2] and in assay [3] were 86.4% and 108%, respectively. Besides, the fluorescence slope in assay [4] is -0.422 (inactive). The NADPH fluorescence slope in assay [5] is 2.9e-06 (inactive). The slope in assay [6] is 0.00396 (inactive).
